Results filed as inconclusive are left out. Unmarked numbers belong to inactive results. The source made the active and inactive calls. Calls come from the whole dose curve; as a rule, active = well fitted inhibition curve with a large enough effect; inconclusive = small, poorly fitted or top-dose-only effect; inactive = no such curve, though single readings can be large or run the other way. Where a SMILES comes first, the peptide text is derived from it.
Experiment: Primary qHTS for inhibitors of nuclear receptor binding SET domain protein 2 (NSD2) in an RCH-ACV wild type WT cells (2C) (AID 1645877); note: nearly all actives have a fitted effect of over 70% in size
Conditions: RCH-ACV (leukaemia line) NSD2 WT (2C) viability, CellTiter-Glo, 72 h; series mostly up to 44.9 µM; activity change, negative = cell killing: at the top concentration
% is set by controls: 0 for no effect and ±100 for the full control effect.

Row | SMILES | activity change, negative = cell killing | outcome
1 | CC[C@H]1OC(=O)[C@H](C)[C@@H](O[C@H]2C[C@@](C)(OC)[C@@H](O)[C@H](C)O2)[C@H](C)[C@@H](O[C@@H]2O[C@H](C)C[C@H](N(C)C)[C@H]2O)[C@@](C)(O)C[C@@H](C)[C@@H]2N[C@@H](COCCOC)OC([C@H]2C)[C@]1(C)O | -8.78% | –
2 | CC1=CC(=O)CC(C)(C)C1CCC(C)OC1OC(COC(=O)c2cc(O)c(O)c(O)c2)C(O)C(O)C1O (stereo unspecified) | 0.885% [at 17.3 µM] | –
3 | CC1NC(=O)CNC(=O)C(C(C)C)NC(=O)C2CCCN2C(=O)C(C(C)C)NC(=O)C(Cc2c[nH]c3ccccc23)NC1=O (stereo unspecified) (cyclo(GAWVPV); configuration not given here) | 1.58% [at 17.3 µM] | –
4 | COC(=O)C1=CO[C@@H](O[C@@H]2O[C@H](CO)[C@@H](O)[C@H](O)[C@H]2O)[C@@H]2[C@@](C)(O)[C@@H](O)C[C@]12O | – | inactive [at 17.3 µM]
5 | NC(=O)c1ccc(OCC2NC(=O)C3CCCN3C2=O)cc1 (stereo unspecified) | -0.369% | –
6 | c1ccc(Cc2ncc3c(n2)CCNCC3)cc1 | -10.4% | –

— PubChem BioAssay (NCATS)
